Test results as given in PubChem BioAssay (NCATS).
Records with an inconclusive call do not appear. Calls of active or inactive are those of the source. Calls come from the whole dose curve. Numbered stars: 1 amine (or outer) side, 2 acyl side, 3 side chain; on linkers, the order of the positions; unused ones are H or OH. Square brackets hold non-standard residues; d marks the D form. Side chains are listed from the residue outwards. Peptide text beside a SMILES is read from it. * marks the point of attachment. Ethylenediamine = C(CN[*:2])N[*:1]; Hyp = O=C(O)[C@@H]1C[C@@H](O)CN1; Phg = N[C@H](C(=O)O)c1ccccc1; CO = O=C([*:1])[*:2]; Bn = c1ccc(C*)cc1

What was measured:
[1] = Primary qHTS for inhibitors of SARS-S pseudo-typed particle cell entry (AID 1479145); details: outcome: dose series up to 57.1 µM unless noted; note: nearly all actives have a fitted effect of over 45% in size; for activity change, negative = inhibition: % is set by controls: 0 for no effect and ±100 for the full control effect
[2] = Primary qHTS for Huh7 cytotoxicity: counterscreen for inhibitors of MERS-S pseudotyped particle cell entry (AID 1479147); details: outcome: dose series up to 57.1 µM unless noted; note: potency is the fitted concentration of half-maximal effect; for activity change, negative = cytotoxicity: % is set by controls: 0 for no effect and ±100 for the full control effect
[3] = Primary qHTS for inhibitors of MERS-S pseudo-typed particle cell entry (AID 1479149); details: outcome: dose series up to 57.1 µM unless noted; note: nearly all actives have a fitted effect of over 60% in size
[4] = Primary qHTS for Vero E6 cytotoxicity: counterscreen for inhibitors of SARS-S pseudo-typed particle cell entry (AID 1479150); details: outcome: dose series up to 57.1 µM unless noted; note: potency is the fitted concentration of half-maximal effect; for activity change, negative = cytotoxicity: % is set by controls: 0 for no effect and ±100 for the full control effect
[5] = Cytotoxicity counterscreen for inhibitors of SARS-CoV-2 cell entry (AID 1645845); details: outcome: dose series up to 57.1 µM unless noted; note: nearly all actives have a fitted effect of over 50% in size; note: potency is the fitted concentration of half-maximal effect; for activity change, negative = cytotoxicity: % is set by controls: 0 for no effect and ±100 for the full control effect
Outline: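 48 h compound treatment (after 1 h preincubation), HEK293-ACE2 cells, 37 C/5% CO2; ATP luminescence endpoint; normalized to cell wells and media blanks.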

[6] = Primary qHTS to identify inhibitors of SARS-CoV-2 cell entry (AID 1645846); details: SARS-CoV-2 pseudovirus cell entry assay, luminescence; activity change, negative = inhibition: at 57.1 µM (top of the series) unless noted; note: nearly all actives have a fitted effect of over 45% in size
Outline: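 Luminescence readout (Bright-Glo luciferase) 48 h after pseudoparticle addition. HEK293-ACE2 cells, 1500/well; compound pre-incubation 1 h; Normalized to spike PP and bald PP.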

CC1(C)S[C@@H]2[C@H](NC(=O)C(C(=O)O)c3ccsc3)C(=O)N2[C@H]1C(=O)O (stereo partly drawn)
inactive: Potency [1] | Potency [2] | Potency [3] | Potency [4] | Potency [5]

CCCCCCCCCC(=O)OCCN1CCN(CC/C=C2/c3ccccc3Sc3ccc(Cl)cc32)CC1
inactive: Potency [1] | Potency [2] | Potency [3] | Potency [4] | Potency [5]

CC(C)CN(C[C@@H](O)[C@H](Cc1ccccc1)NC(=O)O[C@H]1CCOC1)S(=O)(=O)c1ccc(N)cc1
inactive: Potency [1] | Potency [2] | Potency [3] | Potency [4] | Potency [5]

O=C(N[C@H]1CCS[C@H]2CCC[C@@H](C(=O)O)N2C1=O)[C@@H](S)Cc1ccccc1
inactive: Potency [1] | Potency [2] | Potency [3] | Potency [4] | Potency [5]

COc1ccc(NC(=O)c2ccc(C(=N)N(C)C)cc2)c(C(=O)Nc2ccc(Cl)cn2)c1
inactive: Potency [1] | Potency [2] | Potency [3] | Potency [4] | Potency [5]

C[C@@H]1CCC[C@H](C)N1NC(=O)c1ccc(Cl)c(S(N)(=O)=O)c1
inactive: Potency [1] | Potency [2] | Potency [3] | Potency [4] | Potency [5]

CCC1(C)OC(=O)N(C)C1=O (stereo not drawn)
inactive: Potency [1] | Potency [2] | Potency [3] | Potency [4] | Potency [5]

C=C[C@@H]1C[C@]1(NC(=O)[C@@H]1C[C@@H]2CN1C(=O)[C@H](C(C)(C)C)NC(=O)O[C@@H]1C[C@H]1CCCCCc1nc3ccc(OC)cc3nc1O2)C(=O)NS(=O)(=O)C1CC1
inactive: Potency [1] | Potency [2] | Potency [3] | Potency [4] | Potency [5]

CC(C)C(=O)OCC(=O)[C@@]12OC(C3CCCCC3)O[C@@H]1C[C@H]1[C@@H]3CCC4=CC(=O)C=C[C@]4(C)[C@H]3[C@@H](O)C[C@@]12C (stereo partly drawn)
inactive: Potency [1] | Potency [2] | Potency [3] | Potency [4] | Potency [5]

CC(C)[C@H]1CC[C@H](C)C[C@H]1O
inactive: Potency [1] | Potency [2] | Potency [3] | Potency [4] | Potency [5]

OC[C@H]1O[C@@H](OCCc2ccc(O)cc2)[C@H](O)[C@@H](O)[C@@H]1O
inactive: Potency [1] | Potency [2] | Potency [3] | Potency [4] | Potency [5]

CC(C)(C)NC(=O)[C@@H]1C[C@@H]2CCCC[C@H]2CN1C[C@@H](O)[C@H](Cc1ccccc1)NC(=O)[C@H](CC(N)=O)NC(=O)c1ccc2ccccc2n1
inactive: Potency [1] | Potency [2] | Potency [3] | Potency [4] | Potency [5]

CSCCNc1nc(SCCC(F)(F)F)nc2c1ncn2[C@@H]1O[C@H](COP(=O)(O)OP(=O)(O)C(Cl)(Cl)P(=O)(O)O)[C@@H](O)[C@H]1O
inactive: Potency [1] | Potency [2] | Potency [3] | Potency [4] | Potency [5]

CC1(C)[C@@H]2CC[C@@]1(C)[C@H](OC(=O)CSC#N)C2
inactive: Potency [1] | Potency [2] | Potency [3] | Potency [4] | Potency [5]

C=C1CCN([C@H](C)[C@](O)(Cn2cncn2)c2ccc(F)cc2F)CC1
inactive: Potency [1] | Potency [2] | Potency [3] | Potency [4] | Potency [5]

CNCC(O)c1ccc(OC(=O)C(C)(C)C)c(OC(=O)C(C)(C)C)c1 (stereo not drawn)
inactive: Potency [1] | Potency [2] | Potency [3] | Potency [4] | Potency [5]

C[C@]12CCC3=C4CCC(=O)C=C4CC[C@H]3[C@@H]1CC[C@@]2(O)CC#N
inactive: Potency [1] | Potency [2] | Potency [3] | Potency [4] | Potency [5]

OCc1cc(C(O)CNCCCCCCOCCOCc2c(Cl)cccc2Cl)ccc1O (stereo not drawn)
inactive: Potency [1] | Potency [2] | Potency [3] | Potency [4] | Potency [5]

C[N+]1(C)C2CC[C@H]1CC(OC(=O)C(O)c1ccccc1)C2 (stereo partly drawn)
inactive: Potency [1] | Potency [2] | Potency [3] | Potency [4] | Potency [5]

C[C@H](NCCc1ccc(O)cc1)[C@H](O)c1ccc(O)cc1
inactive: Potency [1] | Potency [2] | Potency [3] | Potency [4] | Potency [5]

Nc1nc2c(c(=O)[nH]1)N(C=O)C(CNc1ccc(C(=O)N[C@@H](CCC(=O)O)C(=O)O)cc1)CN2 (stereo partly drawn)
inactive: activity change, negative = inhibition [1] -33% [at 0.573 µM] | activity change, negative = cytotoxicity [2] 2.64% [at 0.573 µM] | outcome [3] inactive [at 0.573 µM] | activity change, negative = cytotoxicity [4] 2.47% [at 0.573 µM] | outcome [5] inactive [at 0.702 µM]

NCCCC[C@@H]1NC(=O)[C@@H](Cc2c[nH]c3ccccc23)NC(=O)[C@H](c2ccccc2)NC(=O)[C@@H]2C[C@@H](OC(=O)NCCN)CN2C(=O)[C@H](Cc2ccccc2)NC(=O)[C@H](Cc2ccc(OCc3ccccc3)cc2)NC1=O (cyclo([Hyp]([CO-Ethylenediamine])[Phg][dW]KY(Bn)F))
inactive: Potency [1] | Potency [2] | Potency [3] | Potency [4] | Potency [5]

CC1(C)S[C@@H]2[C@H](NC(=O)[C@H](N)c3ccccc3)C(=O)N2[C@H]1C(=O)OCOC(=O)[C@@H]1N2C(=O)C[C@H]2S(=O)(=O)C1(C)C
inactive: Potency [1] | Potency [2] | Potency [3] | Potency [4] | Potency [5]

CCCc1ccc(C(=O)O)cc1
inactive: Potency [1] | Potency [2] | Potency [3] | Potency [4] | Potency [5]

COc1ccc(/C=C/C(=O)OCCC(C)C)cc1
inactive: Potency [1] | Potency [2] | Potency [3] | Potency [4] | Potency [5]

COC(=O)N[C@H](C(=O)N1CCC[C@H]1c1ncc(-c2ccc3c(c2)O[C@@H](c2ccccc2)n2c-3cc3cc(-c4cnc([C@@H]5CCCN5C(=O)[C@@H](NC(=O)OC)C(C)C)[nH]4)ccc32)[nH]1)C(C)C
inactive: Potency [1] | Potency [2] | Potency [3] | Potency [4] | Potency [5]

CC[C@H]1OC(=O)C[C@@H](OC(C)=O)[C@H](C)[C@@H](O[C@@H]2O[C@H](C)[C@@H](O[C@H]3C[C@@](C)(O)[C@@H](OC(=O)CC(C)C)[C@H](C)O3)[C@H](N(C)C)[C@H]2O)[C@@H](CC=O)C[C@@H](C)C(=O)/C=C/C(C)=C/[C@@H]1CO[C@@H]1O[C@H](C)[C@@H](O)[C@@H](OC)[C@H]1OC
inactive: Potency [1] | Potency [2] | Potency [3] | Potency [4] | Potency [5]

OC[C@H]1O[C@@H](O)[C@H](O)[C@@H](O)[C@@H]1O
inactive: Potency [1] | Potency [2] | Potency [3] | Potency [4] | Potency [5]

Cc1ncc([N+](=O)[O-])n1CCOC(=O)c1ccccc1
inactive: Potency [1] | Potency [2] | Potency [3] | Potency [4] | Potency [5]

CCN1CCCC1CNC(=O)c1cc(S(=O)(=O)CC)ccc1OC (stereo not drawn)
inactive: Potency [1] | Potency [2] | Potency [3] | Potency [4] | Potency [5]

CS(=O)(=O)OCC(O)C(O)COS(C)(=O)=O (stereo not drawn)
inactive: Potency [1] | Potency [2] | Potency [3] | Potency [4] | Potency [5]

CCC(=O)Oc1ccc2c(c1)CC[C@@H]1[C@H]2CC[C@]2(C)[C@@H](OC(=O)CC)CC[C@@H]12
inactive: Potency [1] | Potency [2] | Potency [3] | Potency [4] | Potency [5]

CC(C)(C)NCC(O)COc1ccccc1C#N (stereo not drawn)
-9.12%: activity change, negative = inhibition [6]
inactive: Potency [1] | Potency [2] | Potency [3] | Potency [4] | Potency [5]

CCCCC(CC)CCC(CC(C)C)OS(=O)(=O)O (stereo not drawn)
inactive: Potency [1] | Potency [2] | Potency [3] | Potency [4] | Potency [5]

OC[C@H]1O[C@@H](OC[C@H]2O[C@@H](O[C@@H]3[C@@H](O)[C@H](O)O[C@H](CO)[C@H]3O)[C@H](O)[C@@H](O[C@@H]3O[C@H](CO)[C@@H](O)[C@H](O)[C@H]3O)[C@@H]2O)[C@H](O)[C@@H](O)[C@@H]1O
inactive: Potency [1] | Potency [2] | Potency [3] | Potency [4] | Potency [5]

CCCCCCCCCCCCCCCC(=O)OC[C@@H](O)[C@H]1OC[C@H](O)[C@H]1O
inactive: Potency [1] | Potency [2] | Potency [3] | Potency [4] | Potency [5]

O=[N+]([O-])c1ccc(/C=C/c2cccc(CO)n2)o1
inactive: Potency [1] | Potency [2] | Potency [3] | Potency [4] | Potency [5]

NCCCC(N)C(=O)O (stereo not drawn)
inactive: Potency [1] | Potency [2] | Potency [3] | Potency [4] | Potency [5]

O=C(OCCO)c1ccccc1O
inactive: Potency [1] | Potency [2] | Potency [3] | Potency [4] | Potency [5]
-11%: activity change, negative = inhibition [6]

CC(C)OC(=O)Nc1ccc2nc(-c3cscn3)[nH]c2c1
active: Potency [2] 10 µM | Potency [4] 8.91 µM | Potency [5] 7.08 µM
inactive: Potency [1] | Potency [3]

O=C(OCCN(CCO)CCO)c1ccccc1O
inactive: Potency [1] | Potency [2] | Potency [3] | Potency [4] | Potency [5]

NS(=O)(=O)c1ccc(-n2nc(C(F)(F)F)cc2-c2ccc(F)cc2)cc1
inactive: Potency [1] | Potency [2] | Potency [3] | Potency [4] | Potency [5]

CC(C)[C@@H](C)/C=C/[C@@H](C)[C@H]1CC[C@H]2/C(=C/C=C3\C[C@@H](O)CC[C@@H]3C)CCC[C@]12C
inactive: Potency [1] | Potency [2] | Potency [3] | Potency [4] | Potency [5]

CC(C)CCC[C@@H](C)[C@H]1CC[C@H]2[C@@H]3CC[C@H]4C[C@@H](O)CC[C@]4(C)[C@@H]3CC[C@]12C
inactive: Potency [1] | Potency [2] | Potency [3] | Potency [4] | Potency [5]

O=S(=O)(O)CCCS(=O)(=O)O
inactive: Potency [1] | Potency [2] | Potency [3] | Potency [4] | Potency [5]

O=C(O)CSc1nnc(Br)n1-c1ccc(C2CC2)c2ccccc12
inactive: Potency [1] | Potency [2] | Potency [3] | Potency [4] | Potency [5]

Nc1nc(CC(=O)Nc2ccc(CCNC[C@H](O)c3ccccc3)cc2)cs1
-24.2%: activity change, negative = inhibition [6]
inactive: Potency [1] | Potency [2] | Potency [3] | Potency [4] | Potency [5]

CCC(=O)NC[C@@H]1C[C@H]1c1cccc2c1CCO2
inactive: Potency [1] | Potency [2] | Potency [3] | Potency [4] | Potency [5]

CC1=C(C(=O)OCCN(Cc2ccccc2)c2ccccc2)C(c2cccc([N+](=O)[O-])c2)C(P2(=O)OCC(C)(C)CO2)=C(C)N1 (stereo not drawn)
inactive: Potency [1] | Potency [2] | Potency [3] | Potency [4] | Potency [5]

CC1=CC(O)CC(C)(C)C1/C=C/C(C)=C/C=C/C(C)=C/C=C/C=C(C)/C=C/C=C(C)/C=C/C1=C(C)CC(O)CC1(C)C (stereo not drawn)
inactive: Potency [1] | Potency [2] | Potency [3] | Potency [4] | Potency [5]
